Test results reported in PubChem BioAssay (EPA / NIEHS).
Calls of active or inactive are those of the source. Rule for the calls: active = hit-call score of the fitted dose curve at least 0.9, where 1 is the maximum; inactive = score below 0.9.

How the values were obtained:
[1] = target: Bile acid receptor (Homo sapiens) (UniProt Q96RI1); assay: ATG_IR1_CIS: Attagene CIS-FACTORIAL HepG2 Assay for human Nuclear Receptor Subfamily 1 Group H Member 4 (NR1H4), IR1 submotif (AID 2282946); conditions: IR1 reporter transcription, actives raise or lower the signal
Chain of Bile acid receptor (Homo sapiens) (Q96RI1 whole entry, looked up, the tested form may be a part): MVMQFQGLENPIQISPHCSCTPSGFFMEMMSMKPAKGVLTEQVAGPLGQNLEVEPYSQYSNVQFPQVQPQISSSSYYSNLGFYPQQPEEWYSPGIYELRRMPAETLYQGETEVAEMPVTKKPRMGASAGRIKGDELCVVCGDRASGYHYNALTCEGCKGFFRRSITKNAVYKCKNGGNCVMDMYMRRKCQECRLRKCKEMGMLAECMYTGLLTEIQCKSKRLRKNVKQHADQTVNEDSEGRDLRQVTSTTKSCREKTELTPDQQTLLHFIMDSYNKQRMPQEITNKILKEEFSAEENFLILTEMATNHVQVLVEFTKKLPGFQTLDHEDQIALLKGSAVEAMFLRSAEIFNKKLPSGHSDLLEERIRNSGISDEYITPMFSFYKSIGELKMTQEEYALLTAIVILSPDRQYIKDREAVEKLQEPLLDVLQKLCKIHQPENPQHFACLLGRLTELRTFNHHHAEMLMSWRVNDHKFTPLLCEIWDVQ
Summary of the method: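 Cells (human HepG2) carry transiently transfected cis-promoter reporter transcription units. Compounds are incubated 24 h, total RNA is reverse-transcribed and amplified, and labelled fragments are resolved by capillary electrophoresis. Curves use DMSO as baseline.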

[2] = ATG_ISRE_CIS: Attagene CIS-FACTORIAL HepG2 Assay for human Interferon Regulatory Factor 1 (IRF1) binding to an Interferon-Stimulated Response Element (ISRE) (AID 2282948); conditions: HepG2 ISRE cis-reporter (Attagene), mRNA transcription readout; actives raise or lower the signal
Summary of the method: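 Transiently transfected HepG2 cells carrying cis-element reporter units, dosed 24 hours. Reporter mRNA quantified by RT-PCR, fluorescent primer extension, HpaI digestion and capillary electrophoresis. Bidirectional fitting relative to DMSO.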

[3] = ATG_M_32_CIS: Attagene CIS-FACTORIAL HepG2 Assay for M32 Transcription Factor (Internal Marker) (AID 2282949); conditions: HepG2 Attagene cis-factorial M32 reporter, mRNA; actives raise or lower the signal;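 note: background control marker of the multiplexed CIS panel rather than a real target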
Summary of the method: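 Internal background marker read-out: RT-PCR/capillary electrophoresis fluorescence of reporter transcripts from transiently transfected HepG2 cells after 24 h chemical exposure. Activity fitted bidirectionally relative to DMSO negative control.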

[4] = ATG_M_06_CIS: Attagene CIS-FACTORIAL HepG2 Assay for M06 Transcription Factor (Internal Marker) (AID 2282950); conditions: HepG2 Attagene CIS-FACTORIAL M06 internal marker reporter; actives raise or lower the signal
Summary of the method: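 HepG2 liver cells, 24 h exposure. Reporter transcripts from transfected cis-element constructs quantified by RT-PCR/capillary electrophoresis fluorescence. Bidirectional curve fit against DMSO.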

[5] = target: Hypoxia-inducible factor 1-alpha (Homo sapiens) (UniProt Q16665); assay: ATG_HIF1a_CIS: Attagene CIS-FACTORIAL HepG2 Assay for human Hypoxia Inducible Factor 1 (HIF1A) (AID 2282951); conditions: HepG2 Attagene cis-factorial HIF1a reporter transcription; actives raise or lower the signal
Chain of Hypoxia-inducible factor 1-alpha (Homo sapiens) (Q16665 whole entry, looked up): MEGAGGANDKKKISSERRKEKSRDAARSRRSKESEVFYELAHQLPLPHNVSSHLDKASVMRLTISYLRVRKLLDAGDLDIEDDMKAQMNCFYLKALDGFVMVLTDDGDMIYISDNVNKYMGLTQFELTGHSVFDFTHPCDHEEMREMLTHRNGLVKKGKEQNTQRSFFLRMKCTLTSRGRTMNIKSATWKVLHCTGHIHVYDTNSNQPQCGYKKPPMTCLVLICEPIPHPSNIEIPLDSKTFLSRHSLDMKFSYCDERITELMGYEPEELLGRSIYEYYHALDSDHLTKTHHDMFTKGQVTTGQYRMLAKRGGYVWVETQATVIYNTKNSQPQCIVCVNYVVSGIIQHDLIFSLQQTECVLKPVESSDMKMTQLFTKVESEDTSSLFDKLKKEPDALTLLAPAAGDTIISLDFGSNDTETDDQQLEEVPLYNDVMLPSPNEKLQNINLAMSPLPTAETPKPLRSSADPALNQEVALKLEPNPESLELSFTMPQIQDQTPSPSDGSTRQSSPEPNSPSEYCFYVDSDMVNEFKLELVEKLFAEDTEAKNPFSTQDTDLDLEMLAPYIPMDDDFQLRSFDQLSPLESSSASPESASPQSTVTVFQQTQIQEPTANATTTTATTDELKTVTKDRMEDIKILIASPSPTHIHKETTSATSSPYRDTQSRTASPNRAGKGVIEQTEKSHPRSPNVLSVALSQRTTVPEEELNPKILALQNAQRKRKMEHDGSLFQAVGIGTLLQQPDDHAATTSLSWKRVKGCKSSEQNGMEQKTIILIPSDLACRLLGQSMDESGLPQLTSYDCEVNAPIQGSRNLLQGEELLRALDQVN
Summary of the method: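 In this multiplexed cell assay, HepG2 cells bearing transfected cis reporters are dosed for 24 h and reporter mRNA is read by RT-PCR plus capillary electrophoresis; signal increases and decreases are both scored against DMSO.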

[6] = target: Hepatocyte nuclear factor 6 (Homo sapiens) (UniProt Q9UBC0); assay: ATG_HNF6_CIS: Attagene CIS-FACTORIAL HepG2 Assay for human Hepatocyte Nuclear Factor 6 (HNF6) (AID 2282952); conditions: HepG2 Attagene cis-factorial HNF6 reporter transcription; actives raise or lower the signal
Chain of Hepatocyte nuclear factor 6 (Homo sapiens) (Q9UBC0 whole entry, looked up): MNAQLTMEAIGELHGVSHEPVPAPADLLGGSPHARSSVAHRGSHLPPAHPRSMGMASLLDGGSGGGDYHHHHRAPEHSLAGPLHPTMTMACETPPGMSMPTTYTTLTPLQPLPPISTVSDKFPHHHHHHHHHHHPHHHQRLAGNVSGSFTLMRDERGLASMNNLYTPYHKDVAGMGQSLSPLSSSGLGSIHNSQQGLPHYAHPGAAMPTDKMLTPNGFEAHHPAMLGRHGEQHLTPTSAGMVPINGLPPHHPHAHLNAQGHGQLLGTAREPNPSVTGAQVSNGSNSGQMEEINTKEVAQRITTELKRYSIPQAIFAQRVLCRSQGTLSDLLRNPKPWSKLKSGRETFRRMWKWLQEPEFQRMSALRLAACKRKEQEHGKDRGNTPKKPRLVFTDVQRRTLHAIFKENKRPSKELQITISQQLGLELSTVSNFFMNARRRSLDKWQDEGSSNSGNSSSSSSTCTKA
Summary of the method: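 Multiplexed mRNA reporter assay in transfected HepG2; 24 h dosing; RT-PCR plus capillary electrophoresis fluorescence; DMSO-referenced bidirectional curve fitting.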

[7] = target: Heat shock factor protein 1 (Homo sapiens) (UniProt Q00613); assay: ATG_HSE_CIS: Attagene CIS-FACTORIAL HepG2 Assay for human Heat Shock Transcription Factor 1 (HSE) (AID 2282953); conditions: HepG2 HSE cis-reporter, Attagene RNA transcription; actives raise or lower the signal
Chain of Heat shock factor protein 1 (Homo sapiens) (Q00613 whole entry, looked up, the tested form may be a part): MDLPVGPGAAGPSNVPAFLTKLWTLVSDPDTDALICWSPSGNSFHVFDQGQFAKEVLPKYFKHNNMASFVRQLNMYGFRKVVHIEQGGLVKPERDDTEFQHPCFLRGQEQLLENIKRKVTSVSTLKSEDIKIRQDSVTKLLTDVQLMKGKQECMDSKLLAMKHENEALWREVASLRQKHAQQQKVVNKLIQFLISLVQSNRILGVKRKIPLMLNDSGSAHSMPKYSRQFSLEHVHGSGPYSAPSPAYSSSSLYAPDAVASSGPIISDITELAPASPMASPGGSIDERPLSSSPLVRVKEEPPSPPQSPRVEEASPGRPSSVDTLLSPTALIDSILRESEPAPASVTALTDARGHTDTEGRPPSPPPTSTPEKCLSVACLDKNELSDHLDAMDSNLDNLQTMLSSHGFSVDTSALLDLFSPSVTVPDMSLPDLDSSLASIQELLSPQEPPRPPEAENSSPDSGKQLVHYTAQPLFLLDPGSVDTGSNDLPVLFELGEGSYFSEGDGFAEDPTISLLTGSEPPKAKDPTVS
Summary of the method: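 Endogenous transcription factor activity captured via cis-promoter reporter units transfected into HepG2; treatment lasted 24 h. Fluorescence intensity of reporter fragments analysed with bidirectional curve fitting, DMSO baseline.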

[8] = ATG_MRE_CIS: Attagene CIS-FACTORIAL HepG2 Assay for human Metal Responsive Element (MRE) (AID 2282954); conditions: HepG2 MRE cis-reporter transcription, Attagene multiplex; actives raise or lower the signal
Summary of the method: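 After a 24 h chemical exposure, transiently transfected HepG2 cells yield RNA whose reporter sequences are amplified, FAM-labelled and sized by capillary electrophoresis. Curves are fitted bidirectionally relative to DMSO.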

[9] = target: Paired box protein Pax-6 (Homo sapiens) (UniProt P26367); assay: ATG_Pax6_CIS: Attagene CIS-FACTORIAL HepG2 Assay for human Paired Box 6 (PAX6) (AID 2282956); conditions: HepG2 CIS-FACTORIAL PAX6 reporter transcription, RNA readout; actives raise or lower the signal
Chain of Paired box protein Pax-6 (Homo sapiens) (P26367 whole entry, looked up): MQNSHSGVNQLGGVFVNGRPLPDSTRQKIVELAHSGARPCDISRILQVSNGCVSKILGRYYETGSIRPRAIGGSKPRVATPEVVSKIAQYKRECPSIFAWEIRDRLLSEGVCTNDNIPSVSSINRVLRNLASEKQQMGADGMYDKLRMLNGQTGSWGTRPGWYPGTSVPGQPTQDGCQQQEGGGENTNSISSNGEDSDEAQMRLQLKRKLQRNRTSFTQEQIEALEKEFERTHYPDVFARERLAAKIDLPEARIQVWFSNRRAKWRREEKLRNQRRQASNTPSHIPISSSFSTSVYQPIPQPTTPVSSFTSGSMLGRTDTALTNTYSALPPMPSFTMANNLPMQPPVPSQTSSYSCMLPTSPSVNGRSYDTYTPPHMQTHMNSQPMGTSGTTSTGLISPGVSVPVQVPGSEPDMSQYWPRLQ
Summary of the method: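 HepG2 cells transiently transfected with cis-promoter-driven multiplexed reporter units sensing endogenous transcription factor activity; 24 h chemical exposure. Reporter mRNA quantified by RT-PCR, 6-FAM labelling, HpaI digestion and capillary electrophoresis; bidirectional fit versus DMSO baseline.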

[10] = ATG_PXRE_CIS: Attagene CIS-FACTORIAL HepG2 Assay for human Pregnane X Receptor Element (PXRE) (AID 2282957); conditions: HepG2 Attagene CIS-FACTORIAL PXRE reporter, mRNA; actives raise or lower the signal
Summary of the method: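 Cells: HepG2, transiently transfected reporter units under cis promoter control. Exposure: 24 h. Detection: reporter mRNA via RT-PCR/CE fluorescence; bidirectional fitting, DMSO-referenced.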

[11] = ATG_PPRE_CIS: Attagene CIS-FACTORIAL HepG2 Assay for human Peroxisome Proliferator-activated Response Element (PPRE) (AID 2282958); conditions: HepG2 PPRE cis-element reporter, Attagene transcription factor profiling; actives raise or lower the signal
Summary of the method: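 Multiplexed reporter transcription units under cis-regulatory promoters were transfected into HepG2 cells to capture endogenous factor activity. A 24 h incubation preceded RNA isolation and fluorescent RT-PCR fragment analysis.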

[12] = ATG_RORE_CIS: Attagene CIS-FACTORIAL HepG2 Assay for human RAR-related Orphan Receptor Element (RORE) (AID 2282959); conditions: HepG2 Attagene cis-factorial RORE reporter, mRNA; actives raise or lower the signal
Summary of the method: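 Fluorescence intensity of reporter-specific cDNA fragments, separated by capillary electrophoresis, gives the signal. Source: HepG2 liver cells transiently transfected with cis-element reporters and exposed 24 h; DMSO-normalized bidirectional fit.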

[13] = ATG_Sox_CIS: Attagene CIS-FACTORIAL HepG2 Assay for human SRY-box transcription factor (SOX) (AID 2282960); conditions: HepG2 Attagene cis-factorial SOX reporter, mRNA; actives raise or lower the signal
Summary of the method: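 After 24 h of chemical treatment, transfected HepG2 reporter cells are lysed for total RNA. Transcript levels come from RT-PCR with labelled primer extension and capillary electrophoresis, analysed bidirectionally versus DMSO.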

[14] = target: Transcription factor Sp1 (Homo sapiens) (UniProt P08047); assay: ATG_Sp1_CIS: Attagene CIS-FACTORIAL HepG2 Assay for human Specificity Protein 1 (Sp1) (AID 2282961); conditions: HepG2 Sp1 cis-reporter transcription, actives raise or lower the signal
Chain of Transcription factor Sp1 (Homo sapiens) (P08047 whole entry, looked up): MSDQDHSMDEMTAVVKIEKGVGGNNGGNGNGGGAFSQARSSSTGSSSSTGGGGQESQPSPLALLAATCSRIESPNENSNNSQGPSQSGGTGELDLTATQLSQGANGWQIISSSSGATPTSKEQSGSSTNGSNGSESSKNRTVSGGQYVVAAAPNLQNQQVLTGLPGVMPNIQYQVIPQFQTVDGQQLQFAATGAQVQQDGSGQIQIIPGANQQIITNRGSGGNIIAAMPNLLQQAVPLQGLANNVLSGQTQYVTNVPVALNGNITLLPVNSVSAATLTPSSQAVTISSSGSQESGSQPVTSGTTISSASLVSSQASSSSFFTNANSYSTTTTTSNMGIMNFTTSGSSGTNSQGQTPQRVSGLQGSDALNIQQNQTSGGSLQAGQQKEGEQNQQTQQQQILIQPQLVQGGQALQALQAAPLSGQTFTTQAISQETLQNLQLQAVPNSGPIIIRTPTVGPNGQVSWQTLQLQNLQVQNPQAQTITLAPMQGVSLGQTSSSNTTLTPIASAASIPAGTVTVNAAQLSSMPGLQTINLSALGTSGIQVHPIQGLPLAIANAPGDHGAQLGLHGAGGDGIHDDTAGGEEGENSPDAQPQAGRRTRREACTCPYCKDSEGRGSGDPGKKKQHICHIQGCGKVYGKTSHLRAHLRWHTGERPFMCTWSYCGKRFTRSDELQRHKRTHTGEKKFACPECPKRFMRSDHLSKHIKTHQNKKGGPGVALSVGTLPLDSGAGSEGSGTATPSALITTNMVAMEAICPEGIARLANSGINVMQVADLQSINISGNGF
Summary of the method: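 Sp1-driven reporter mRNA, read as capillary electrophoresis fluorescence after RT-PCR, in transiently transfected HepG2 cells dosed for 24 h; signal change in either direction relative to DMSO.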

[15] = ATG_SREBP_CIS: Attagene CIS-FACTORIAL HepG2 Assay for human Sterol Regulatory Element Binding (SREBP) (AID 2282962); conditions: HepG2 Attagene cis-factorial SREBP reporter, mRNA; actives raise or lower the signal
Summary of the method: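 HepG2 cells transiently transfected with multiplexed cis-promoter reporter units sensing endogenous transcription factors; reporter mRNA measured 24 h after dosing by RT-PCR, 6-FAM labeling, HpaI digestion and capillary electrophoresis. Bidirectional fit versus DMSO.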

[16] = target: Signal transducer and activator of transcription 3 (Homo sapiens) (UniProt P40763); assay: ATG_STAT3_CIS: Attagene CIS-FACTORIAL HepG2 Assay for human Signal Transducer and Activator of Transcription 3 (STAT3) (AID 2282963); conditions: HepG2, Attagene cis-factorial STAT3 reporter transcription; actives raise or lower the signal
Chain of Signal transducer and activator of transcription 3 (Homo sapiens) (P40763 whole entry, looked up): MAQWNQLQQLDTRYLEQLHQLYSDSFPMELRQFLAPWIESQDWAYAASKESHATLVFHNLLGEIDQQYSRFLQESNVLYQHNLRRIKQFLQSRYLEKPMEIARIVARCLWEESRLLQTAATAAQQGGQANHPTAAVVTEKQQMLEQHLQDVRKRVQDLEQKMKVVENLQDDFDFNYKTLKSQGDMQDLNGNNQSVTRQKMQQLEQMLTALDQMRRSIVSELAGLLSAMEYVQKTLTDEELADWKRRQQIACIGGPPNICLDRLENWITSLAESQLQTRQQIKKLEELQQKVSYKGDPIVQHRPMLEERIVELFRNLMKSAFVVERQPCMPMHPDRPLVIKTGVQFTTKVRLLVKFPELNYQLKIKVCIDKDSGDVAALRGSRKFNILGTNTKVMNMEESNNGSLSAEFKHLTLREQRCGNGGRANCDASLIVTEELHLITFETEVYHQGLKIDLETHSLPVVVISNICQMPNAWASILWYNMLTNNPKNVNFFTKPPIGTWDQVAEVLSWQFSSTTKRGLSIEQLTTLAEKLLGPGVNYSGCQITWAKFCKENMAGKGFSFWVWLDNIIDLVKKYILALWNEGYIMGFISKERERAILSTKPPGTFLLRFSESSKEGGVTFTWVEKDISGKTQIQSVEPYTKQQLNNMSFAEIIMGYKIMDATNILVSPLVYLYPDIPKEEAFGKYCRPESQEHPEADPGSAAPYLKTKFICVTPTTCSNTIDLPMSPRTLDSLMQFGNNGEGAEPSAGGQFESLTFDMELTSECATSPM
Summary of the method: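 After a 24 h compound incubation, total RNA from MRTU-transfected HepG2 cells was converted to cDNA and reporter sequences PCR-amplified, labelled and profiled by capillary electrophoresis. Gain and loss of signal were referenced to DMSO.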

[17] = ATG_TA_CIS: Attagene CIS-FACTORIAL HepG2 Assay for human TA Basal Promoter (AID 2282964); conditions: HepG2 Attagene CIS-factorial TA basal promoter reporter; actives raise or lower the signal
Summary of the method: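 Fluorescence from labelled RT-PCR reporter fragments, separated by capillary electrophoresis, gives the signal. Cells: HepG2 transiently carrying multiple reporter units, 24 h chemical dosing. Gain or loss relative to DMSO.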

[18] = ATG_TCF_b_cat_CIS: Attagene CIS-FACTORIAL HepG2 Assay for human T-Cell-Factor with beta-catenin (TCF/b-cat) (AID 2282965); conditions: HepG2 TCF/beta-catenin cis-reporter transcription, actives raise or lower the signal
Summary of the method: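 Endogenous transcription factor activity is captured through cis-promoter reporter constructs transiently introduced into human HepG2 liver cells. Induced reporter mRNA is measured after 24 h and fitted bidirectionally relative to DMSO.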

[19] = ATG_PBREM_CIS: Attagene CIS-FACTORIAL HepG2 Assay for human Phenobarbital-responsive Enhancer Module (PBREM) (AID 2282955); conditions: HepG2 PBREM cis-reporter, Attagene multiplexed transcription; actives raise or lower the signal
Summary of the method: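 After a 24 h incubation with test chemical, transfected HepG2 cells yield total RNA; reporter-specific RT-PCR products are fluorescently labelled, HpaI-digested and resolved by capillary electrophoresis against ROX size standards.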

[20] = ATG_GRE_CIS: Attagene CIS-FACTORIAL HepG2 Assay for human Glucocorticoid Response Elements (GRE) (AID 2282947); conditions: HepG2 GRE cis-reporter, Attagene multiplex mRNA; actives raise or lower the signal
Summary of the method: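 Assay uses human hepatoma HepG2 cells transfected with cis-promoter reporter units, exposed 24 h. mRNA from reporters detected by RT-PCR plus capillary electrophoresis; DMSO serves as negative control and baseline.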

Measured: AC50

CNCCO
not listed: [18] | [19] | [20]
inactive: all other assays above

OC1C(O)C(O)C(O)C(O)C1O (centres undefined)
not listed: [17] | [19] | [20]
inactive: all other assays above

O=C(O)Cc1cccc2ccccc12
active: [11] 100 µM
not listed: [19] | [20]
inactive: all other assays above

c1ccc(CCCc2ccccn2)cc1
active: [8] 81.5 µM | [19] 67 µM | [10] 100 µM
not listed: [7] | [11] | [16] | [20]
inactive: all other assays above

NC(=O)c1ccccc1Cl
active: [7] 62.7 µM | [9] 65 µM | [10] 40.7 µM | [13] 68.9 µM | [14] 41.1 µM | [18] 65.8 µM
not listed: [2] | [3]
inactive: all other assays above

Cc1ccc(C=O)cc1
not listed: [2] | [19]
inactive: all other assays above

CC(=O)Nc1ccc(C)cc1C
not listed: [2] | [20]
inactive: all other assays above

Cc1ccc2n[nH]nc2c1
not listed: [2] | [7] | [19]
inactive: all other assays above
